# From the supplement of paper PMC12819154, “High-throughput peptide-centric local stability assay extends protein–ligand identification to membrane proteins, tissues and bacteria” (Nature Structural & Molecular Biology, 2025)
# Compound: Nc1ncnc2c1ncn2[C@@H]1O[C@H](COP(=O)(O)OP(=O)(O)OP(=O)(O)O)[C@@H](O)[C@H]1O [adenosine 5'-triphosphate]
# Test: log2 fold change of tryptic peptide abundance, ligand vs vehicle (limited proteolysis) (log2 ratio); higher = more trypsin-susceptible (destabilized)
# Conditions: ligand concentration: 5 mM; sample: E. coli desalted lysate; replicate design: treated before aliquoting
# Protocol: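 HT-PELSA: desalted E. coli K-12 BW25113 lysate (with 12 mM MgCl2) incubated with 5 mM ATP (pH 7) or water for 30 min at 25 C, then a 4 min trypsin pulse at 22 C. Peptides were quantified by DIA-MS (4 replicates). Value is the peptide log2 fold change (treated/control); negative = stabilized. Scale: negative = ligand-stabilized region.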
# 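Also: lysate desalted by size exclusion to strip endogenous ATP, peptide intensities built from DIA-NN precursor signals, and peptides missing any value discarded before comparison.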
row,Target,log2 fold change
1,"UniProt P77754 (peptide sequence: DLNLTDAQK, peptide start residue: 54)",-0.35
2,"UniProt P39452 (peptide sequence: IIDTYAEATR, peptide start residue: 646)",-1.19
3,"UniProt P0AG16 (peptide sequence: TFIMPGQQLR, peptide start residue: 334)",-0.26
4,"UniProt P37339 (peptide sequence: AFCDQNGIR, peptide start residue: 75)",0.681
5,"UniProt P24182 (peptide sequence: LMGDKVSAIAAMKK, peptide start residue: 112)",-1.24
6,"UniProt Q46856 (peptide sequence: IDAAIAATR, peptide start residue: 323)",-1.68
7,"UniProt P37648 (peptide sequence: DKGLPEEEFNALVAQK, peptide start residue: 363)",0.498
8,"UniProt P30958 (peptide sequence: FANWPVR, peptide start residue: 673)",-0.413
9,"UniProt P23830 (peptide sequence: EALGVLHFK, peptide start residue: 132)",-0.891
10,"UniProt P0ACW6 (peptide sequence: FMSLFDKHNK, peptide start residue: 19)",-0.425
11,"UniProt P75728 (peptide sequence: LVIGADGANSQVR, peptide start residue: 160)",0.798
12,"UniProt Q46802 (peptide sequence: GAFTGASANGK, peptide start residue: 347)",-0.841
13,"UniProt P26612 (peptide sequence: TIHLGENYGNK, peptide start residue: 446)",0.945
14,"UniProt P08660 (peptide sequence: RNQTLLTLHSLNMLHSR, peptide start residue: 306)",-0.461
15,"UniProt P27126 (peptide sequence: IGMDNAWLGR, peptide start residue: 45)",-0.467
16,"UniProt P64636 (peptide sequence: EDTIPFLEALK, peptide start residue: 96)",0.412
17,"UniProt P31660 (peptide sequence: SGNDLHYR, peptide start residue: 38)",1.29
18,"UniProt P39180 (peptide sequence: NLNGQNGTISLR, peptide start residue: 603)",0.735
19,"UniProt P33593 (peptide sequence: VLALVGGSGSGK, peptide start residue: 31)",-0.833
20,"UniProt P64610 (peptide sequence: IVTMSLKPQNILCHR, peptide start residue: 126)",-0.974

row,Target,log2 fold change
1,"UniProt P36672 (peptide sequence: LRFVLNQPANARPK, peptide start residue: 33)",0.581
2,"UniProt P55734 (peptide sequence: LRHEQIIFHCQAGKR, peptide start residue: 55)",0.948
3,"UniProt P37903 (peptide sequence: VHVHVEEGSPKDR, peptide start residue: 86)",-1.8
4,"UniProt P24232 (peptide sequence: MFTHNPELKEIFNMSNQR, peptide start residue: 32)",-1.5
5,"UniProt P75785 (peptide sequence: SLGLTLNR, peptide start residue: 266)",-0.884
6,"UniProt P0A9B6 (peptide sequence: SLQSLPWR, peptide start residue: 82)",-0.912
7,"UniProt P75829 (peptide sequence: EIAEIASK, peptide start residue: 298)",-0.281
8,"UniProt P39161 (peptide sequence: QILAALIK, peptide start residue: 203)",0.746
9,"UniProt P15254 (peptide sequence: QALIDANLR, peptide start residue: 169)",-0.778
10,"UniProt P25519 (peptide sequence: IDRDEENKPNR, peptide start residue: 329)",-1.08
11,"UniProt P09323 (peptide sequence: AIDACITR, peptide start residue: 408)",0.593
12,"UniProt Q46906 (peptide sequence: AEGFFCIHR, peptide start residue: 99)",-0.839
13,"UniProt P77202 (peptide sequence: TLNIIMGNK, peptide start residue: 240)",0.511
14,"UniProt P76340 (peptide sequence: ILLIEDNQR, peptide start residue: 3)",-0.349
15,"UniProt P06966 (peptide sequence: ISHVSVSQWER, peptide start residue: 32)",-1
16,"UniProt P21514 (peptide sequence: NPIPVTPEAR, peptide start residue: 237)",-2.06
17,"UniProt Q47129 (peptide sequence: LDADLPMVQLSHR, peptide start residue: 141)",-1.3
18,"UniProt P46850 (peptide sequence: KDAEVIDEIPMAYK, peptide start residue: 368)",-0.573
19,"UniProt P75838 (peptide sequence: GICGLPFTR, peptide start residue: 152)",-2.31
